The list is not random: actives were taken first. Their share in the collection is about 7.3%.
IP6K1 inh: blocks human inositol hexakisphosphate kinase 1. IP6K1 kinase, ADP-Glo luminescence, 2 h; hits give low values. Q92551. 140,000 tested, 0.81% active. activity change, % (series mostly up to about 58 µM); in the data active means activity change below about -25%
Target sequence (Q92551 whole entry, looked up): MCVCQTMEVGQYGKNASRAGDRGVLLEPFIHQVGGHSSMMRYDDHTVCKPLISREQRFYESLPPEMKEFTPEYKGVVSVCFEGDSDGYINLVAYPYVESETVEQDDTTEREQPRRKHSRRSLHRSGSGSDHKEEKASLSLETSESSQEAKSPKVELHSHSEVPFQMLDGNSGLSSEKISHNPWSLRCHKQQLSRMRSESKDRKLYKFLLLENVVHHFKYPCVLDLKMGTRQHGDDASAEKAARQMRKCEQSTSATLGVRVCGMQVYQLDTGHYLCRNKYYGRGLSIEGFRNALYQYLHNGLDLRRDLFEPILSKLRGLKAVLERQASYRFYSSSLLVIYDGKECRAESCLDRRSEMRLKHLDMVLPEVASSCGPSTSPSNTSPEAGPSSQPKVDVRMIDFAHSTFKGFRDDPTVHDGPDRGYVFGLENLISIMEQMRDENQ
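ADP-Glo luminescence measures ADP made by human IP6K1 during a 2 h RT reaction with ATP/IP6 (mix at 1.3 mM/130 uM); top library doses 57.5 and 19.1 uM final.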
HEK cytotox: cytotoxic compounds in HEK 293 cells; HEK 293 viability, ATP luminescence (CellTiter-Glo), 48-72 h; Potency, µM (series often up to 115 µM), hits mostly inhibitors; 94,000 tested, 6.6% active; AID 1345083; further: nearly all actives have a fitted effect of over 60% in size
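HEK 293 cells at 250 cells/well were exposed to compounds by pintool transfer for 48 or 72 hr at 37 degree Celsius, 5% CO2. Viability was read as ATP-coupled luminescence with CellTiter-Glo after 10 min at room temperature.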
HEK293 viab: counter-screen for SNCA expression inhibitors: cell viability. HEK-293-SNCA-luc viability, GF-AFC fluorescence, 24 h. Potency, µM (highest dose often 57.1 µM), hits mostly cytotoxic. 150,000 tested, 0.12% active. AID 1671193; further: nearly all actives have a fitted effect of over 30% in size
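Cytotoxicity counterscreen: after 24 h compound treatment of genome-edited SNCA-luciferase HEK-293 cells, live-cell protease substrate GF-AFC read by fluorescence after 30 min; activity scaled between DMSO (0%) and medium-only (-100%), curves Hill-fitted.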
SNCA expr inhib: reduces expression of the alpha-synuclein gene. HEK-293 SNCA-luciferase knock-in, luminescence, 24 h. Potency, µM (series often up to 57.2 µM), most hits filed as inhibitors. 140,000 tested, 0.17% active. AID 1671194; further: nearly all actives have a fitted effect of over 45% in size
3T3 cytotox: cytotoxic compounds in NIH 3T3 cells; NIH 3T3 viability, CellTiter-Glo ATP luminescence, 48-72 h; Potency, µM (titrated, usually from 96.7 µM), hits mostly inhibitors; 94,000 tested, 4.3% active; further: nearly all actives have a fitted effect of over 55% in size
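Luminescent ATP readout (CellTiter-Glo, 10 min RT) after 48 or 72 hr compound exposure of NIH 3T3 cells seeded at 400 cells/well in 1536-well format; quantitative HTS.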
FLuc inh-1: Photinus pyralis luciferase inhibition; 76,000 tested, 2.5% active; Potency, µM (top dose mostly 115 µM), actives largely listed as inhibitors; AID 1347043; purified P. pyralis luciferase, luminescence, biochemical; P08659; further: nearly all actives have a fitted effect of over 65% in size
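Luminescence read by CCD imager after adding enzyme (10nM final) to wells holding compound, titrated in qHTS. Substrates 10uM each D-luciferin and ATP; buffer 50mM Tris acetate pH 7.5, 10mM Mg acetate, Tween-20, BSA.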
FLuc SDR no ATP: binders stabilizing firefly luciferase, without ATP; shares compounds with FLuc inh-1; Purified FLuc-C-HiBiT, Nano-Glo HiBiT luminescence, no ATP; Potency, µM (doses to about 32.7 µM), actives largely listed as activators; 1,300 tested, 7.8% active; AID 1963318; further: nearly all actives have a fitted effect of over 55% in size
FLuc SDR ATP: firefly luciferase binding stabilization, ATP added | shares compounds with FLuc inh-1 | purified FLuc-C-HiBiT + ATP, HiBiT complementation luminescence | Potency, µM (doses to about 32.7 µM), usual class: activators | 1,300 tested, 8.7% active | AID 1963319;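 further: signal reports ligand binding via conformational change of the enzyme rather than luciferase catalysis; nearly all actives have a fitted effect of over 55% in size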
FLuc inh-2: blocks firefly luciferase enzymatic activity; shares compounds with FLuc inh-1; purified FLuc-C-HiBiT enzyme, luciferin luminescence; Potency, µM (top dose mostly 32.7 µM), most hits filed as inhibitors; 1,300 tested, 42% active; AID 1963320; further: nearly all actives have a fitted effect of over 70% in size
Numbers stand for hits; i = inactive; ? = inconclusive; nt = not tested or not shown; ! = not confirmed by another sample; [ ] = another dose, or the depositor's remark. Unless noted, the call rests on the fitted dose curve; in most records, active means well fitted curve in the direction sought with a large enough effect; inconclusive means small, poorly fitted or top-dose-only effect, or another doubt; inactive means no such curve, though single readings can be large; an effect the other way counts as inactive or inconclusive.

SMILES	IP6K1 inh	HEK cytotox	HEK293 viab	SNCA expr inhib	3T3 cytotox	FLuc inh-1	FLuc SDR no ATP	FLuc SDR ATP	FLuc inh-2
O=C1CCc2cc(S(=O)(=O)CCC(=O)N3CCC(CCOc4ccc(F)cc4)C3)ccc2N1 (centres undefined)	i	?	i	i	?	nt	nt	nt	nt
CNC(=O)[C@H]1C[C@]2(CCCCN(C)C2=O)N(C(=O)c2ccco2)[C@H]1c1ccco1	i	i	nt	nt	?	nt	nt	nt	nt
NC(=O)Nc1ccc(S(=O)(=O)NCc2cc3n(n2)CCCNC3)cc1	i	i	i	i	i	i	nt	nt	nt
O=C1NCCCCCCN(C(=O)Nc2ccccc2)[C@H]2C[C@H](c3nc(Cc4ccccc4)no3)C[C@@H]12	i	?	i	i	i	i	nt	nt	nt
COc1ccccc1-c1ccc(CN2CCCCC2C(=O)NCC2CC2)cc1 (centres undefined)	i	44.7µM!	nt	nt	?	nt	nt	nt	nt
O=C(NCC(F)(F)F)C1CCCCN1Cc1ccc(-c2ccsc2)cc1 (centres undefined)	i	?	i	i	i	nt	nt	nt	nt
COc1ccc(C(=O)Nc2cccc(-c3nnc4n3CCCC4)c2)cc1OC	i	?	i	i	i	i	nt	nt	nt
CNC(=O)c1cc(C2CC2)nc2onc(C3CCN(C(=O)c4ccncc4)C3)c12 (centres undefined)	i	i	nt	nt	i	nt	nt	nt	nt
CCc1n[nH]c(CC2CCN(C(=O)Nc3ccc4c(c3)OCCO4)CC2)n1	i	i	i	i	i	7.9µM	i	i	?
COc1ccc(-c2cnc3[nH]cc(CC(=O)N4CCN(c5ccccn5)CC4)c3c2)cc1	i	79µM	i	i	?	7.1µM	i	i	?
CNC(=O)CCn1ncc2cc(OCc3ccccc3-c3cnc(OC)nc3)ccc21	i	?	i	i	i	?	nt	nt	nt
O=c1c2nc(N3CCC(c4ccccc4)CC3)ccc2ncn1C1CC1	i	89µM	i	i	?	1.4µM	20µM	?	3.6µM
Cc1ccc(CNC(=O)Nc2cccc(-c3ccc(N4CCOCC4)nn3)c2)cc1	i	?	i	i	?	1.3µM	?	?	2.8µM
COc1ccc2cc(C3CN(C(=O)c4cccc(CO)c4)CCO3)ccc2c1 (centres undefined)	i	28µM	i	?	?	0.56µM	?	?	2.5µM
CCOC(=O)C1CCN(C(=O)c2cn3cc(-c4ccccc4)sc3n2)CC1	i	i	i	i	i	nt	nt	nt	nt
Cc1ccc(CNC(=O)c2ccc3c(c2)CN(Cc2cnn(C)c2C)CCO3)cc1	i	?	i	i	i	i	i	i	i
O=C(Nc1nccs1)[C@@H]1O[C@H](CCN2CCCCC2)CC[C@@H]1O	i	i	i	i	i	i	nt	nt	nt
Cc1ccc(CN2C(=O)[C@@H]3C[C@@H](O)CN3C3(CN(C4CCC4)C3)C2=O)o1	i	i	i	i	i	i	nt	nt	nt
CCCCCOC(=O)CSc1ncnc2sc3c(c12)CCC(C)C3 (centres undefined)	i	nt	i	i	nt	nt	nt	nt	nt
Cc1ccc(C(=O)N2CCC3(CC2)N(c2ccccc2)C(=O)CS3(=O)=O)s1	i	i	i	i	i	i	nt	nt	nt
COC(=O)CN1Cc2cc(F)ccc2N(CC(O)COc2ccc(OC)cc2)CCC1=O (centres undefined)	i	i	nt	nt	?	nt	nt	nt	nt
COc1ccc(-c2cc(N3CCCC(NC(=O)c4cccs4)C3)n[nH]2)cc1 (centres undefined)	i	?	?	i	?	14µM	i	i	?
O=C(NCc1ccc(F)cc1)C1CCN(C(=O)c2ncn3c2COC(c2ccccc2)C3)CC1 (centres undefined)	i	i	i	i	i	14µM	i	?	5.6µM
CC(C)(C)c1ccc(C(=O)Nc2ccc([C@H]3OCC(=O)N[C@@H]3CO)cc2)cc1	i	?	i	i	89µM	10µM	i	i	?
CC(CCc1ccc(O)cc1)N1CCOc2c(O)cc(-c3nc4ccccc4s3)cc2C1 (centres undefined)	nt	nt	nt	nt	nt	nt	i	i	i
SMILES	IP6K1 inh	HEK cytotox	HEK293 viab	SNCA expr inhib	3T3 cytotox	FLuc inh-1	FLuc SDR no ATP	FLuc SDR ATP	FLuc inh-2
Cc1c(-c2ccccc2)[nH]c2c(CNC(=O)Cn3ccc(=O)[nH]c3=O)cc(Cl)cc12	i	?	i	i	?	?	nt	nt	nt
O=C(NC1CCN(c2ccc3nnc(C4CC4)n3n2)C1)C1CCCC1 (centres undefined)	i	i	nt	nt	i	nt	nt	nt	nt
COc1ccc(-c2cc(N3CCCC(NC(=O)c4c[nH]c5ccccc45)C3)n[nH]2)cc1 (centres undefined)	i	?	?	i	?	10µM	i	i	?
COc1ccc(-c2nc(C3CC3)nc3c2CCN(Cc2cncs2)CC3)cc1	i	i	i	i	i	nt	nt	nt	nt
CC(C)(C)OCC1CN(Cc2ccccc2)[S+](=O)([O-])c2cnccc2O1 (centres undefined)	i	?	i	i	i	nt	nt	nt	nt
COc1ccccc1C(=O)Nc1ccc(-c2nc3ccccc3s2)c(C)c1	i	nt	i	i	nt	nt	i	i	?
Cc1n[nH]c(C)c1CN1CCC2(CC1)CCN(C1CCOCC1)CC2CO (centres undefined)	i	i	i	i	i	i	nt	nt	nt
Cc1ccc(-n2ncc3c(N4CCCCCC4)ncnc32)cc1	i	nt	i	2.2µM	nt	nt	1.8µM	0.88µM	0.2µM
Cc1ccc(C(=O)N2CCC(C3CCN(S(C)(=O)=O)CC3)C2)c(=O)[nH]1 (centres undefined)	i	i	i[12.5 µM]	?	i	i	nt	nt	nt
COc1ccc(C(=O)Nc2ccc([C@@H](O)[C@H]3COCC(=O)N3CC3CCCCC3)cc2)cc1	i	35µM	i	i	?	i	nt	nt	nt
CCCC(=O)Nc1ccc2nc(SCc3ccc(C)cc3)sc2c1	i	nt	i	i	nt	nt	nt	nt	nt
O=C(Cc1cccc(F)c1)NC1CCN(c2cc(-c3cccs3)[nH]n2)C1 (centres undefined)	i	?	i	i	?	i	nt	nt	nt
O=C(O)c1ccc(-c2ccc(N3CCCCCC3)nc2)cc1	i	i	i	i	?	4.5µM	?	?	2.5µM
CCc1ccccc1NC(=O)c1nnn(-c2ccc(F)cc2)c1C	i	nt	i	i	nt	nt	i	i	?
CC(C)CCN1CCC(O)(c2csc(CN3CCN(C)CC3)n2)CC1	i	?	i	i	?	i	nt	nt	nt
CN(C)c1nccnc1OC1CCN(C(=O)c2ccccc2)C1 (centres undefined)	i	i	i	i	i	i	nt	nt	nt

Source: PubChem BioAssay (National Center for Advancing Translational Sciences (NCATS))
